Among the data in PubChem BioAssay AID2315 (National Center for Advancing Translational Sciences (NCATS), 2010) are inhibition values, retold here.

Molecules are shown by their SMILES. Among all 290,000 compounds or so, about 27,000 (9.3%) were called active. The entries come from a sample that favours actives as a whole. Unmarked numbers belong to inactive results. No stated cut-off is given here; in the data, active means inhibition mostly above about 28% (no sharp cut-off); inactive means mostly below about 43%.

This assay in a line: A qHTS for Small Molecule Inhibitors of Shiga Toxin. Further: 0% is about no effect. The following applies: Vero cells, Shiga toxin protein synthesis inhibition reporter; at 38.7 µM, stronger effect = higher value. In general terms: Quantitative high-throughput screening tests each substance at several concentrations.
Regarding `CCc1ccc(OC(C)C(=O)Nc2ccc(S(=O)(=O)Nc3cc(C)on3)cc2)cc1` (stereo not given), the inhibition (as a rule, the change of the read-out against control, counted positive when it falls) is -9.78%. The value for `CC(C)CC(=O)N/C(N)=N/c1nc2ccccc2s1` was 61.6% (active).

As to `CCOC(=O)c1cc2n(c1N)-c1ccccc1C2=O`, the inhibition was 72.9% (active). The value for `N#Cc1ccccc1NC(=O)c1ccc2c(c1)OCO2` was 22.7%; that for `COc1ccc(C=Nc2cccc3ncccc23)cc1` was -17.4%; that for `COc1ccc(S(=O)(=O)N2CCOC2CNC(=O)C(=O)NCc2ccncc2)cc1OC` (stereo not given) was -13.1%. On to `O=C(C1CCC1)N1CCN(c2ccccc2)CC1`, for which the inhibition is -2.3%. With `O=C(CSc1ccc(-c2ccccn2)nn1)Nc1ccccc1` the figure was 47% (active). For `O=C(Cn1ncc2c3ccccc3n(Cc3ccccc3)c2c1=O)NCCCN1CCOCC1`, the inhibition was 10.5%.

For `CN(c1ccccc1)S(=O)(=O)c1ccc(Cl)c(C(=O)NCCc2c[nH]c3ccccc23)c1`, the inhibition is 1.16%. Turning to `Cc1ccc(NC(=O)CNCc2ccccn2)cc1S(=O)(=O)N(C)C`, the inhibition was 40.8%. Regarding `CCCCN(CC)CCNC(=O)CCNC(=O)Cn1ccc2ccccc2c1=O`, the inhibition was -4.87%. Turning to `COc1cccc(NC(=O)c2nn(-c3ccc(OC)cc3OC)c(=O)c3ccccc23)c1`, the inhibition was -8.21%. The value for `Cc1ccc(OCC(=O)Nc2nnc(-c3ccco3)s2)cc1` was 4.17%; that for `CC(CCc1ccccc1)NC(=O)c1ccc(Br)o1` (stereo not given) was 0.792%. Take `O=C(N/N=C/c1c[nH]c2ccccc12)c1cc2ccccc2o1`: the inhibition was 51.6% (active). The value for `CC(=O)Nc1ccccc1C(=O)OCC(=O)c1cccc2ccccc12` was -4.88%; that for `O=C(Nc1cccc(S(=O)(=O)Nc2ccc(Cl)cc2)c1)c1ccc2c(c1)OCCO2` was 11.3%; that for `Cc1ccc(C2SCC(=O)N2c2ccccc2)cc1` (stereo not given) was 23.4%. With `O=C(NCCNc1ccccc1[N+](=O)[O-])c1ccccc1F` the figure was 61.5% (active); with `Cc1ccc(CC2(O)CCN(CCOc3ccc(O)cc3)CC2)cc1`, -5.63%.

On to `OCCN1CCN(C(=S)c2ccc(-c3ccccc3)cc2)CC1`, for which the inhibition is 0.879%. The value for `CC(=O)Oc1ccccc1C(=O)Nc1ncc([N+](=O)[O-])s1` was 77.1% (active); that for `CC(=O)C1C(c2ccc(Cl)cc2)NC(=O)NC1(O)C(F)(F)F` (stereo not given) was -1.27%. The value for `Cc1ccc(S(=O)(=O)N(CC(=O)Nc2cccnc2)c2ccc(Br)cc2)cc1` was -36.9%; that for `COc1ccccc1CNC(=O)C1CCN(S(=O)(=O)c2ccc3c(c2)CC(C)N3C(=O)C2CC2)CC1` (stereo not given) was -10.2%; that for `O=C(c1ccc(F)cc1)n1c(=S)nc2ccccn21` was 82.6% (active).

As to `COc1ccc(NC(=O)C(CC(C)C)NC(=O)C2CCC(C)CC2)cc1` (stereo not given), the inhibition was 35.8%. The value for `COCCCNC(=O)/C(C#N)=C/c1c(N2CCCCCC2)nc2ccccn2c1=O` was -3.53%; that for `Cc1ccc(CSCC2Nc3ccc(C(=O)N4CCN(c5ccc(F)cc5)CC4)cc3NC2=O)cc1` (stereo not given) was 13.1%; that for `COc1ccc(C23NCCN2C(=O)c2ccccc23)cc1` (stereo not given) was -8.39%. With `CC(=O)c1nn(-c2cccc(Br)c2)cc1C(=O)c1cccc2ccccc12` the figure was -19.7%. The value for `CSc1nnc(NC(=O)c2nc(S(=O)(=O)Cc3ccc(C)cc3)ncc2Cl)s1` was 85.5% (active). For the compound `Cc1nn(Cc2ccccc2)c(C)c1NS(=O)(=O)c1ccccc1`, the inhibition was -5.63%. The value for `CCC(C)Sc1nnc(-c2c[nH]c3ccccc23)n1CCOC` (stereo not given) was 11.2%; that for `Cc1cc(=O)[nH]c(Nc2cccc(Br)c2)n1` was -10.8%; that for `CCc1ccc(N(CC(=O)NCc2cccnc2)S(=O)(=O)c2ccccc2)cc1` was 9.02%. With `COc1ccccc1OCCOc1ccc(/C=N/n2cnnc2)cc1` the figure was -21.9%; with `O=C1/C(=C/c2cccs2)CCc2ccccc21`, 85.4% (active); with `N#Cc1cccc(CN2CCC(=O)N(CCO)CC2)c1`, 2.03%. On to `CCc1ccc(N2CC(C(=O)Nc3ccc(S(=O)(=O)Nc4nccs4)cc3)CC2=O)cc1` (stereo not given), for which the inhibition is 16.7%.

`COCCNC(=O)COc1ccc(C)c(C)c1`: the inhibition was 20.4%. `O=C(c1cc2nc(-c3ccccc3)cc(-c3ccccc3)n2n1)N1CCC2(CC1)OCCO2`: the inhibition was 10.6%.

Regarding `COc1cccc(C(=O)c2cc3ccc(O)cc3oc2=O)c1`, the inhibition was 21.7%. Regarding `Cc1nc(N)sc1N=Nc1c(C)n(C)n(-c2ccccc2)c1=O`, the inhibition was 2.84%.

`Cc1cc2c(cc1C)NC(c1ccccn1)C1=C(CC(C)(C)CC1=O)N2` (stereo not given): the inhibition is 51.7% (active). With `C=CCN1C(=O)C(Cc2cccc(Cl)c2)S/C1=N/N=C/c1ccco1` (stereo not given) the figure was -3.82%; with `O=C(c1c(F)cccc1Cl)N1CCN(S(=O)(=O)c2ccc3c(c2)OCCCO3)CC1`, -6.3%; with `CCn1ccnc1CNC(=O)CC1C(=O)NCCN1Cc1ccc(F)cc1Cl` (stereo not given), -5.69%. For `Cc1ccc2[nH]cc(CCCN3C(=O)c4ccccc4C3=O)c2c1`, the inhibition is 1.09%. The value for `Cc1cc(C(=O)NNC(=S)Nc2ccccc2C)cs1` was 66.8% (active); that for `COc1ccccc1C1/C(=C(/O)c2ccc(OC(C)C)cc2)C(=O)C(=O)N1c1cc(C)on1` (stereo not given) was -22.9%; that for `CCOC(=O)C1=C(c2ccccc2)NC(=O)NC1c1cc(OCC)c(O)c([N+](=O)[O-])c1` (stereo not given) was -6.05%. As to `Cc1cc(OC(C)C(=O)Nc2ccc(S(=O)(=O)Nc3onc(C)c3C)cc2)cc(C)c1Cl` (stereo not given), the inhibition is -8.09%. The value for `Cc1ccc(S(=O)(=O)NCCSC(C)(C)C)cc1` was -15.2%.

As for `Cc1ccsc1/C=N/Nc1ccc(Cl)nn1`, the inhibition was 17.1%. With `O=C(OCc1ccc(Br)cc1)c1cccc(-c2nnc(-c3ccccc3)o2)c1` the figure was 31.1%. The value for `CSc1ccccc1-c1nnc(-c2ccc(Cl)cc2)o1` was 0% (active). `COc1cc(/C=C/C(=O)N2CCc3ccccc3C2)cc(OC)c1OC`: the inhibition is -4.9%. With `CC(=O)c1cccc(NC(=O)CN2C(=O)c3cccnc3Oc3ccc(Cl)cc32)c1` the figure was 1.59%; with `O=C1c2ccccc2C(=O)C1c1ccccc1F`, -16.3%; with `CNc1nc(Nc2ccc(C)c(Cl)c2)nc(N)c1[N+](=O)[O-]`, 68.3% (active). With `COc1ccc(S(=O)(=O)N2CN(CCc3ccc(OC)c(OC)c3)c3nc4ccccc4nc32)cc1` the figure was -10.2%. The value for `CC[C@@H](C)[C@H](NC(=O)CCc1c(C)c2cc3c4c(oc3c(C)c2oc1=O)CCCC4)C(=O)O` was 22.3%. Consider `COc1ccccc1C(=O)N(Cc1ccc(C)o1)C1CCS(=O)(=O)C1` (stereo not given), for which the inhibition is -7.17%. The value for `Cc1cc(NC(=O)c2ccccc2C)no1` was 55.6% (active); that for `O=C(Nc1ccc(N2CCOCC2)c(Cl)c1)c1ccc(S(=O)(=O)N2CCOCC2)cc1` was -13.3%. With `Cc1cccc(Nc2nc(-c3ccccc3)cs2)n1` the figure was 150% (active); with `CN(Cc1nc2ccccc2s1)C(=O)c1ccc(F)cc1`, 27.2%. The value for `COc1ccccc1CCNC(=O)C1CCN(C(=O)/C=C/c2ccccc2)CC1` was 39.9%; that for `Cc1ccc2cc(C#N)c(SCC(=O)NCC3CCCO3)nc2c1C` (stereo not given) was -7.12%; that for `COCCCNS(=O)(=O)c1cccc(S(=O)(=O)c2cccc(S(=O)(=O)NCCCOC)c2)c1` was -4.92%. As for `CC(NC(=O)c1cc2cc(Cl)ccc2oc1=N)c1ccccc1` (stereo not given), the inhibition was 23.9%.

Regarding `CSc1ccccc1OCc1cc(C(=O)N(C)CCc2c(C)n[nH]c2C)no1`, the inhibition is -3.19%.

For the compound `Nc1nnc2c(C(F)(F)F)nc3ccccc3n12`, the inhibition was -8.69%. In the case of `COc1cc(/C=N/NC(=O)c2cccnc2)ccc1OC(=O)c1cccc(Br)c1`, the inhibition is -22.1%. With `CCn1c(SCC(=O)NC2CC2)nnc1-c1ccccc1OC` the figure was -5.24%.

In the case of `O=C(CN(Cc1ccc(Br)cc1)S(=O)(=O)c1ccccc1)NCc1ccncc1`, the inhibition was -14.3%. With `O=c1[nH]c(/C=C\c2cccc(C(F)(F)F)c2)nc(O)c1[N+](=O)[O-]` the figure was -8.88%; with `CC(C)(C)NC(=O)NCc1ccco1`, 12.4%; with `COc1ccc(C(=S)Nc2ccccc2)cc1`, 62.5% (active). The value for `CCOC(=O)CSc1nnc(-c2ccc([N+](=O)[O-])cc2)o1` was 7.13%. `CC(=O)Oc1cccc(N2C(=O)CC(Nc3ccc(N4CCOCC4)cc3)C2=O)c1` (stereo not given): the inhibition was 58.2% (active). With `O=C(NCCCn1ccnc1)c1cc(Br)c(Br)s1` the figure was -8.29%; with `Brc1ccc(-c2csc(N/N=C/c3cccnc3)n2)cc1`, 37%. Regarding `O=C(/C=C/c1cccc(C(F)(F)F)c1)N1CCN(c2ccccn2)CC1`, the inhibition was -28.6%. With `CCc1c(C)nc2cc(-c3cccs3)[nH]n2c1=O` the figure was 153% (active). With `Cc1ccc(SCC(=O)c2cc(C)c(OC(=S)N(C)C)c(C)c2)cc1` the figure was 37.1%; with `CCSc1nnc(SCC(=O)NNC(=O)c2ccccc2F)s1`, -24.4%. With `CCOC(=O)c1ccc(NC(=O)c2cccnc2)cc1` the figure was 53.7% (active); with `Cc1cccc(C2c3[nH]c4ccccc4c3CCN2C(=O)c2cc(-c3cccn3C)n[nH]2)n1` (stereo not given), -3.12%; with `COc1ccc2c(c1)CCc1c(C(=O)N3CCCC3)noc1-2`, 55.2% (active).

Consider `CCn1ccnc1CN(C)C(=O)c1ccc2nc(Cc3ccc(OC)cc3)oc2c1`, for which the inhibition is -2.76%.

For `Cc1ccc(Cn2nnc3c(=O)[nH]c(C4CCN(S(=O)(=O)/C=C/c5ccccc5)CC4)nc32)cc1`, the inhibition was -13.7%.

`CN1CCc2ccccc2C1Cc1ccccc1NC(=O)c1sc2ccccc2c1Cl` (stereo not given): the inhibition was -2.62%.
